# CendR NRP1 mod – NRP-1/CendR interaction modulation. FAM-RPARPAR peptide binding to NRP-1, fluorescence polarization. inhibition, % at 25 µM. 360,000 tested, 0.85% active;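 active = inhibition or corrected inhibition above about 18%, plus a signal ratio from 0.5 to 1.5, limit read from the data, passing the limit was not always enough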
# CRFR2-BP antag – blocks CRF-induced signaling of the CRF-BP/CRF-R2 complex; HEK293 CRF-R2/CRF-BP, CRF-induced calcium fluorescence; inhibition, % at 11.8 µM; 350,000 tested, 0.59% active; AID 588475;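 active = inhibition of the ligand-induced calcium signal above about 50% at the single tested concentration, limit read from the data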
# NadD inh – inhibitors of Staphylococcus aureus NadD; purified NadD enzyme, colorimetric absorbance read-out; inhibition, % at 20 µM; 360,000 tested, 0.78% active; AID 602399; in the data active = inhibition above about 26%
# Myeloid diff MLP – promotes myeloid progenitor differentiation. ER-HoxA9 myeloid progenitors, lysozyme-GFP differentiation, flow cytometry. calls only at 10 µM. 360,000 tested, 1% active. AID 624256;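 active = normalized GFP-positive differentiation at or above the plate's own cutoff, the solvent-only control mean plus 3 SD; inconclusive = no clear call, values can overlap the other calls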;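 also: cells exposed to compound for four days before flow analysis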
# FAS-TE inh – FAS thioesterase (human) inhibition | P49327 | recombinant FAS-TE, OMFH fluorogenic substrate, fluorescence endpoint | inhibition, % at 15 µM | 360,000 tested, 0.67% active | AID 602261;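 active = compounds whose normalised, plate-corrected inhibition of enzyme fluorescence in the single-dose primary screen is 50% or more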;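 also: 0% = DMSO with enzyme and 100% = substrate without enzyme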
# * = called active by the depositor; i = inactive; ? = inconclusive; . = no result given; + = active, no number. Shown are actives, neighbours in structure and some others; about 3.6% of the full set was active somewhere.
SMILES,CendR NRP1 mod,CRFR2-BP antag,NadD inh,Myeloid diff MLP,FAS-TE inh
CCN=C1S/C(=C\c2ccc(-c3cccc(C(=O)O)c3)o2)C(=O)N1CC,-38.1,12.0,6.0,i,-0.3
COc1ccc(-c2cc3c(c4c2ccn4C)C2CCC3C2)cc1OC (stereo not drawn),-4.3,.,-6.5,i,7.6
Cc1cc(C)c2c(CC(=O)Nc3nccs3)coc2c1,4.1,99.4*,-2.1,i,-1.0
CC(C(=O)N1CCOCCOCCOCCOCCOCC1)N1C(=O)c2ccccc2C1=O (stereo not drawn),2.0,23.6,2.3,i,-2.1
Cc1ccccc1OCC(=O)N1CCN(C(=O)COc2ccccc2C)CC1,1.1,-3.5,-0.3,i,0.0
O=C(Nc1nc(-c2ccccn2)cs1)c1cc(S(=O)(=O)N2CCOCC2)ccc1F,-7.0,6.6,8.1,+,3.4
COc1ccc(/C=C/C(=O)OCC(=O)NC(C)CCc2ccccc2)cc1 (stereo not drawn),12.3,18.8,-5.6,i,4.0
COc1ccccc1N1CCN(C(CNC(=O)c2ccc3c(c2)OCO3)c2cccnc2)CC1 (stereo not drawn),29.0*,16.3,-0.2,i,-6.4
O=c1[nH]c2ccc(Cl)cc2[nH]1,-1.6,109.4*,-9.6,i,-2.8
COc1ccc(C2=NS(=O)(=O)N(C)C(C(=O)N3CCc4ccccc4C3)=C2)cc1OC,11.2,-1.1,1.5,+,22.4
COc1ccc(C(=O)OCC(=O)NC2CC2)cc1OC,2.1,-6.6,-2.0,i,-4.9
O=C(Nc1ccc(Cl)c(S(=O)(=O)N2CCOCC2)c1)C1=NN(c2ccccc2)C(=O)CC1,14.6,-1.5,4.8,i,9.0
COc1ccc(-c2cc(C)no2)cc1S(=O)(=O)N1CCN(C(=O)c2ccco2)CC1,-7.2,75.4*,-3.2,?,-3.7
O=C(NCC1CCCO1)C(c1ccco1)N(Cc1ccc(F)cc1)C(=O)CN1C(=O)c2ccccc2S1(=O)=O (stereo not drawn),8.7,2.4,-6.8,i,0.6
CC(C)(C)NC(=O)C(c1ccccn1)N(C(=O)C1CSC(=O)C1)c1cccc(F)c1 (stereo not drawn),13.8,70.0*,4.3,i,0.1
N=C1S/C(=C\c2ccccc2F)C(=O)N1c1ccc(F)cc1,-0.9,-1.0,17.9,i,-3.2
CC(=O)c1ccc(S(=O)(=O)N2CCN(C(=O)CSC(=S)N3CCCC3)CC2)cc1,-0.5,8.1,6.1,i,2.9
COc1ccc(Oc2ccc(C(F)(F)F)cc2NC(=O)c2ccc(OC)cc2)cc1,-2.5,52.1*,-0.6,i,39.7
COc1ccc(C(=O)NNC(=S)NC(=O)c2ccc(F)cc2)cc1Br,7.0,-3.6,4.4,i,4.7
CCOC(=O)C1CC(=NO)c2ccc(OC)c(OC)c2C1 (stereo not drawn),-12.2,-14.8,-2.4,i,-7.9
O=C(NCN1CCCCC1)c1cnccn1,2.1,50.8*,5.7,i,-5.9
CC(OC(=O)c1ccc2c(c1)OCCO2)C(=O)c1ccccc1 (stereo not drawn),-8.9,-3.1,-3.0,i,15.3
Cc1ccc(S(=O)(=O)N(C)c2ccc(OCC(=O)Nc3nc4ccccc4s3)cc2)cc1,25.3*,11.8,13.3,i,20.1
C=C1C(=O)[C@]23C[C@H]1CCC2[C@]1(C)C(=O)CC[C@@](C)(C(=O)O)C1C[C@@H]3O (stereo partly drawn),3.8,.,-0.5,+,-10.4
COc1ccccc1C1C2=C(N=c3s/c(=C/c4cccc(OCC(=O)O)c4)c(=O)n31)c1ccccc1CC2 (stereo not drawn),-32.9,64.9*,26.3,i,34.4
SMILES,CendR NRP1 mod,CRFR2-BP antag,NadD inh,Myeloid diff MLP,FAS-TE inh
Cc1ccc(S(=O)(=O)c2c(N)n(CCCN(C)C)c3nc4ccccc4nc23)cc1,-19.8,-25.0,-7.9,i,-1.8
COc1ccc(-n2nnc3c(SCC(=O)NCc4ccco4)ncnc32)cc1,35.7*,-6.3,2.1,.,-13.5
CCOC(=O)[C@]12CCC=C1N(Cc1cccc3ccccc13)C(=O)[C@H](CC(=O)NCCC(C)C)C2,3.5,.,-6.8,i,13.0
O=C1NC(=O)/C(=C/c2ccco2)N1,25.4*,3.7,-3.6,i,-14.5
COc1ccc(CCNC(=O)Cn2cnc3ccccc3c2=O)cc1OC,-0.5,12.1,0.3,i,-9.4
COc1ccc(OC)c(/C=C2\SC(N3CCCCC3)=NC2=O)c1,-8.1,6.4,-2.5,.,-1.8
CC1=C(C(=O)Nc2ccccc2C(=O)NC2CCC(C)CC2)SCCO1 (stereo not drawn),1.4,13.9,-0.2,+,0.7
C[C@H](CO)N1C[C@H](C)[C@@H](CN(C)C)Oc2c(NS(=O)(=O)c3cccs3)cccc2C1=O,4.9,-12.6,6.4,i,-2.9
Cc1ccc(S(=O)(=O)N2c3ccc(S(N)(=O)=O)cc3CC2C)cc1 (stereo not drawn),22.2*,-2.9,-2.3,i,3.3
COc1ccc(NS(=O)(=O)c2c(C)n(C)c(=O)n(C)c2=O)cc1OC,-14.3,81.7*,-0.8,i,-10.4
CCOC(=O)c1ccc(NC(=O)c2c(Cl)cc(C)nc2C)cc1,-4.9,0.9,-4.5,i,-3.5
O=c1[nH]c(CN2CCN(Cc3ccccc3)CC2)nc2scc(-c3ccccc3)c12,-13.5,-10.3,4.0,i,-3.1
Cc1[nH]nc(C(F)(F)F)c1N=NN1CCOCC1,-6.6,19.9,0.8,.,-8.4
CCCn1nc(C(=O)Nc2cc(S(=O)(=O)Nc3ccc(OC)cc3)ccc2O)c2ccccc2c1=O,-3.6,54.4*,11.3,i,-4.6
COc1ccc(C(=O)NCc2ccc(-n3cccc3)cc2)cc1OC,12.0,7.5,-1.4,i,4.1
O=C(Nc1cccnc1)c1ccc(Cl)c(S(=O)(=O)N2CCCCCC2)c1,7.8,-28.0,8.5,i,1.0
O=C(NCc1cccs1)c1cccc2c(-c3cccnc3)coc12,-0.8,.,-0.3,i,-0.3
CCn1cc(C(=O)NCc2cccs2)c(=O)c2ccc(C)nc21,27.8*,-19.2,-8.2,i,-3.7
COc1ccccc1Nc1nc2ccc(C)cc2cc1C#N,29.2*,-34.8,3.3,i,13.1
CCC(=O)OCc1c(C(F)(F)F)nn(C)c1Sc1ccc(F)cc1,8.7,51.1*,1.3,+,20.3
O=C(COC(=O)CNC(=O)c1ccccc1)Nc1nnc(-c2ccccc2)o1,4.4,-11.2,9.8,i,-7.0
Cc1ccc(OCC(=O)N/N=C/c2ccccc2)c([N+](=O)[O-])c1,18.9*,-5.0,-4.2,i,6.2
Cc1ccc(NC(=O)CSc2nc3ccccc3c(=O)n2CCCC(=O)NCCCN2CCOCC2)cc1,-0.6,71.6*,-15.0,i,-0.3

# Source: PubChem BioAssay (several laboratories)
